Data as given in PubChem BioAssay AID463190 (Sanford-Burnham Center for Chemical Genomics, 2010).
In all, about 330,000 compounds went through this assay and about 7,300 (2.2%) were called active. The sample as a whole holds a higher share of actives than the screen did. Unmarked numbers belong to inactive results.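 Rule for the calls: active = inhibition of at least 40%; inactive = the rest.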

Assay: growth inhibition of tim10-1 ts yeast – luminescence, uHTS, primary screen (AID 463190);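 note: mutant grown at 25 °C; 0% = DMSO wells with yeast and 100% = wells holding no yeast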
Conditions: S. cerevisiae tim10-1 ts strain growth, BacTiter-Glo, 24 h; at 20 µM; stronger effect = higher value

Row | Compound | inhibition
1 | CC1CCCCN1C(=S)NCc1ccccc1 (centres undefined) | -0.074%
2 | CCOC(=O)C1CCN(C(=O)Cn2nc(C)c3c(C)n(-c4ccccc4)nc3c2=O)CC1 | 27.3%
3 | CC(=O)c1ccccc1OCc1ccc(C(=O)c2ccccc2)cc1 | 9.55%
4 | c1c2c(cc3sc(N4CCCCC4)nc13)OCCO2 | 43.1% (active)
5 | O=C(COc1cccc(F)c1)Oc1ccc(C(=O)c2ccccc2)cc1 | -0.003%
6 | O=C(Nc1nnc(-c2ccccc2)o1)c1cc(-c2cccs2)nc2ccccc12 | 48.6% (active)
7 | Cc1ccc(OS(=O)(=O)c2ccc(-c3csc(C)n3)s2)c(C)c1 | 10.6%
8 | COc1ccc(N2CCN(C(=O)CCNC(=O)c3ccc(Br)cc3)CC2)cc1 | 12.6%
9 | Cc1ccc(SC(C)C(=O)NCc2ccc(F)cc2)cc1 (centres undefined) | 9.06%
10 | CN(C)CCN(C(=O)C1=COCCO1)c1nc2ccc(Cl)cc2s1 | 66.5% (active)
11 | Cc1ccc(C(=O)O)cc1S(=O)(=O)NCC1CCCO1 (centres undefined) | -1.57%
12 | O=C(Cc1ccccc1)NC(=S)Nc1ccc(N2CCCCC2)cc1 | 38.6%
13 | CCCCCCC(O)(CCN1CCCCC1)c1ccccc1 (centres undefined) | 7.54%
14 | O=C(CN1CCN(c2ccccc2)CC1)Nc1ccc(F)cc1 | -0.126%
15 | CCOC(=O)N/N=C/c1cccnc1 | 5.36%
16 | O=C(Nc1cccc(F)c1)NC1CCCc2ccccc21 (centres undefined) | 30.5%
17 | CC(=O)Nc1ccccc1OC(=O)N1CCOCC1 | -3.71%
18 | Cc1cc(SCc2c(F)cccc2Cl)nc(=O)[nH]1 | 6.52%
19 | Cc1[nH]c2ccc(C(=O)N3CCN(C)CC3)cc2c1C | -12.6%
20 | CC(=O)Cc1nsc(NC(=O)c2csc3c2CCCC3)n1 | 41.9% (active)
21 | CC(C)(C)OC(=O)C1=C(CO)CS[C@@H]2[C@H](NC(=O)Cc3ccccc3)C(=O)N12 | 9.18%
22 | Cc1nc2ccc(C(=O)N/N=C/c3ccc(O)cc3)cc2[nH]1 | 0.009%
23 | O=C(CC1(O)C(=O)N(CN2CCOCC2)c2ccccc21)c1ccccc1 (centres undefined) | 15.9%

Row | Compound | inhibition
24 | CSc1nnc2ccc(-c3ccc(C)cc3)nn12 | 45.7% (active)
25 | CCOC(=O)Cc1csc(NC(=O)CSc2nnc(-c3cccnc3)n2Cc2ccco2)n1 | 13.4%
26 | COc1ccc2ccn(C)c2c1 | -6.1%
27 | Cc1cccc(C2=N/C(=C/c3cccs3)C(=O)O2)c1 | 31.5%
28 | CSC(=S)N/N=C/c1c[nH]c2ccccc12 | 54.2% (active)
29 | Cc1ccc(-c2csc(-c3c[nH]c4ccccc34)n2)cc1 | 60.4% (active)
30 | COc1ccc(S(=O)(=O)c2c[nH]c(=S)[nH]c2=O)cc1Cl | -8.62%
31 | O=C(CCN1C(=O)c2ccncc2C1=O)Nc1cc(F)ccc1F | 7.78%
32 | CC(=O)NC(CC(=O)Nc1cccc(S(=O)(=O)N2CCCC2)c1)c1ccccc1 (centres undefined) | 19.9%
33 | C=CC[C@@H](CC(=O)NCCO)C(=O)N[C@H](C)COC(=O)[C@@H](CC=C)CC(=O)OC(C)(C)C | -5.11%
34 | COc1ccc(NC(=O)CN(C)C(=O)c2n[nH]c3ccccc23)cc1 | 9.05%
35 | Cc1cc(/C=C2/SC(=O)N(CC(=O)N3CCCC3)C2=O)ccc1N1CCOCC1 | 3.32%
36 | COc1ccc(CCNCc2c(-c3ccccc3)n(C)c3ccccc23)cc1 | 40.2% (active)
37 | Cc1[nH]c2ccccc2c1C(=O)CSCC(=O)O | 12.6%
38 | O=[N+]([O-])c1ccc(N/N=C2/CCCCC2c2ccccn2)c([N+](=O)[O-])c1 (centres undefined) | 42% (active)
39 | COc1ccc(S(=O)(=O)NCCCc2ccccc2)cc1 | 19.3%
40 | Cc1ccc(NC(=S)Nc2ncccc2C)c(C)c1 | 36.8%
41 | COc1ccc2c(c1)O/C(=C\c1ccccc1O)C2=O | 18%
42 | O=C(COC(=O)CN1C(=O)C2CCCCC2C1=O)Nc1ccc(F)c(F)c1F (centres undefined) | 8.83%
43 | COc1ccc(OC)c(-c2c(=O)n(OCc3ccccc3Br)c3ccccc3[n+]2[O-])c1 | 47.1% (active)
44 | OCc1nc(CO)n(Cc2ccccc2)n1 | 4.38%
45 | CC1=CC(C)(C)Nc2ccc(OC(=O)C(Cc3ccccc3)N3C(=O)C4CCCCC4C3=O)cc21 (centres undefined) | 25.9%
46 | CCOc1ccc(-c2cc(C(=O)N/N=C/c3ccc(O)cc3)c3ccccc3n2)cc1 | 6.2%

Row | Compound | inhibition
47 | S=c1nc(C23CC4CC(CC(C4)C2)C3)nc2sccn12 | -12.4%
48 | CN(Cc1cccs1)C(=O)CN1C(=O)c2ccccc2S1(=O)=O | -8.18%
49 | Cc1[nH]c2ccccc2c1C(=O)COC(=O)c1c(-c2ccccc2)noc1C | 52.3% (active)
50 | CCOC(=O)Cc1csc(SCC(=O)NC(C)C23CC4CC(CC(C4)C2)C3)n1 (centres undefined) | 43.5% (active)
51 | O=C(O)C1CCCN1S(=O)(=O)c1ccc(Br)cc1 (centres undefined) | -5.99%
52 | COc1ccc(/C(N)=N/OC(=O)Cc2ccccc2)cc1 | 46.5% (active)
53 | O=C(Nc1cccc(F)c1)c1coc(=O)c(Br)c1 | 18.9%
54 | O=C(COC(=O)Cc1ccc([N+](=O)[O-])cc1)NC1CCCCCC1 | 13.1%
55 | Clc1ccc(Cl)c(Oc2ccc(Oc3nc(Cl)ccc3Cl)cc2)n1 | 9.8%
56 | CSc1ccc(S(=O)(=O)NCc2ccc(Cl)cc2)cc1 | 44.8% (active)
57 | CC(=O)c1ccc(Cc2ncc(C(F)(F)F)cc2Cl)s1 | 3.28%
58 | COc1ccc(-c2cc(=O)oc3cc(OCC(=O)N[C@@H](Cc4c[nH]c5ccccc45)C(=O)O)ccc23)cc1 | 16.2%
59 | Cc1ccc(C(=O)NC2CCN(C(=O)Nc3ccccc3Cl)CC2)cc1 | -3.39%
60 | COc1cccc(NC(=S)N(CCc2c(C)[nH]c3ccccc23)Cc2ccco2)c1 | 32.4%
61 | CN(C(=O)CC1C(=O)NCCN1Cc1ccc2ccccc2c1)C1CCOCC1 (centres undefined) | 29.6%
62 | S=C(NCc1cccnc1)Nc1ccc(Cl)cc1Cl | 15%
63 | CCOC(=O)c1c(C)oc2ccc(OCC(=O)N(CC)CC)cc12 | 14.2%
64 | CN(C)CCNc1ccc(-c2n[nH]c(=O)c3ccccc23)cc1[N+](=O)[O-] | 1.37%
65 | Cc1ccccc1NCC(=O)N/N=C\c1ccc([N+](=O)[O-])s1 | 53.3% (active)
66 | Cc1nc([N+](=O)[O-])nn1C12CC3CC(CC(Br)(C3)C1)C2 | 27%
67 | Cc1noc(C)c1CCC(=O)N1CCCC(CO)(Cc2ccccc2)C1 (centres undefined) | -14.1%
68 | Cc1nc(-c2ccccc2)sc1C(=O)/C=C/N(C)C | 5.62%
69 | O=C(COc1ccccc1)Nc1ccc(F)cc1 | 12.1%

Row | Compound | inhibition
70 | CC(C)OCC(O)CN1CCN(C(c2ccccc2)c2ccccc2)CC1 (centres undefined) | 6.5%
71 | O=C(O)C1C2C=CC(O2)C1C(=O)NCCc1cccc(Cl)c1 (centres undefined) | -10.4%
72 | CC1CCN(CC(=O)c2c[nH]c3ccccc23)CC1 | 16%
73 | Cc1ccc(-c2csc(NC(=O)Cn3[nH]c(=O)c4ccccc4c3=O)n2)cc1 | 31.6%
74 | Cc1ccc(C)c(N2CCN(C(=O)CCCCCn3c(=S)[nH]c4ccc(N5CCOCC5)cc4c3=O)CC2)c1 | 0.092%
75 | CC(=O)Cc1nsc(NC(=O)c2ccc(Cl)cc2Cl)n1 | 36.5%
76 | O=C(Nc1ccc(Br)cn1)c1ccc([N+](=O)[O-])cc1Cl | 7.02%
77 | FC(F)(F)c1ccc(CN2C[C@@H]3C(c4ccccc4)C4(c5ccccc5)CC3(C4)[C@H]2c2ccccc2)cc1 (some centres undefined) | 28.9%
78 | N#CC1(C#N)C(C(=O)C23CC4CC(CC(C4)C2)C3)C12CCOCC2 (centres undefined) | 47.6% (active)
79 | COc1cc(Cl)ccc1OCc1cc(C(=O)N(C)CCc2c(C)n[nH]c2C)no1 | 7.82%
80 | Cc1ccc(COC(=O)CN2C(=O)NC3(CCCC3)C2=O)cc1 | 23.6%
81 | Cc1cc2ccccn2c1C(=O)c1cccc(F)c1 | -8.04%
82 | COc1cc(SC)ccc1C(=O)N(Cc1ccccc1)c1ccccc1 | 26.9%
83 | N/C(=N\OC(=O)CCn1cccc(C(F)(F)F)c1=O)c1ccc(OC(F)(F)F)cc1 | -0.346%
84 | CCOc1ccc(C2/C(=C(/O)c3ccc4c(c3)CC(C)O4)C(=O)C(=O)N2CCCn2ccnc2)cc1 (centres undefined) | -3.88%
85 | CCOC(=O)C(=Cc1ccccc1OC)C(=O)OCC | 49.6% (active)
86 | O=C(CCCN1C(=O)/C(=C/c2cccs2)SC1=S)Nc1ccc(O)cc1 | 31.7%
87 | CCOC(=O)c1c(-c2ccccc2)oc2ccc(OCC(=O)NN)cc12 | 45.4% (active)
88 | O=C(CN1CCN(Cc2ccc(F)cc2Cl)C1=O)NCc1cccs1 | 12.6%
89 | CCOc1ccc(NC(=O)CN(C)C(=O)c2c(C)noc2C)cc1OCC | -5.08%
